According to PubChem BioAssay (NCI):
This is part of a sample that, as a whole, favours compounds with a hit. Of some 79,000 tested, about 15% had one in any assay. Rule as the data show it: active = growth inhibition above about 70%; inactive = the rest.

Experiments:
[1] = NCI Yeast Anticancer Drug Screen. Data for the rad50 strain (AID 155);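 also: 0% = growth of vehicle-only cultures of the same strain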; conditions: S. cerevisiae rad50 strain growth inhibition; at 50.0 µM; hits give high values
How it was run: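 Yeast carrying a defined DNA repair defect were exposed to test compounds, and growth was compared with vehicle-treated controls to give percent inhibition.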

[2] = NCI Yeast Anticancer Drug Screen. Data for the mec2-1 strain (AID 157); conditions: S. cerevisiae mec2-1 strain, at 50.0 µM, hits give high values
How it was run: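 Vehicle-treated cultures served as reference for growth inhibition of compound-exposed mec2-1 yeast.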

[3] = NCI Yeast Anticancer Drug Screen. Data for the sgs1 mgt1 strain (AID 161);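 also: 0% = growth of cultures given vehicle only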; conditions: S. cerevisiae sgs1 mgt1 strain, at 50.0 µM, hits give high values
How it was run: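 Genetically altered yeast, compound exposure, growth inhibition relative to vehicle.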

[4] = NCI Yeast Anticancer Drug Screen. Data for the cln2 rad14 strain (AID 165);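 also: 0% = growth equal to vehicle treated cultures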; conditions: S. cerevisiae cln2 rad14 strain, at 50.0 µM, hits give high values
How it was run: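 Each compound was tested on cln2 rad14 yeast. Inhibition of growth was calculated against vehicle-exposed controls.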

[5] = NCI Yeast Anticancer Drug Screen. Data for the bub3 strain (AID 167); conditions: S. cerevisiae bub3 mutant strain, at 50.0 µM, hits give high values
How it was run: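 Compounds were applied to a genetically altered yeast strain carrying a cell-cycle control defect. Growth inhibition was scored against vehicle-treated controls.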

[6] = NCI Yeast Anticancer Drug Screen. Data for the mlh1 rad18 strain (AID 175); conditions: S. cerevisiae mlh1 rad18 strain growth inhibition; at 50.0 µM; hits give high values
How it was run: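 Vehicle-treated cultures served as the reference for growth inhibition in a yeast strain carrying DNA damage repair alterations exposed to each compound.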

Measured: growth inhibition

CCc1cccc[n+]1CC(=O)c1ccccc1
inactive: [1] -23.5% | [2] 5.85% | [3] -0.85% | [4] -41.8% | [5] 39.7% | [6] 12%

O=C(Nc1cccc(Cl)c1)c1ccc(Cl)cc1
inactive: [1] 2.95% | [2] 24.2% | [3] 7.75% | [4] -12.9% | [5] 26.7% | [6] 4.3%

O=c1[nH]cc(CS)c(=O)[nH]1
inactive: [1] 28.4% | [2] 0.85% | [3] -7.95% | [4] 34% | [5] 51% | [6] 14.5%

CCC(O)(c1ccc(O)cc1)C(O)(CC)c1ccc(O)cc1 (stereo unspecified)
inactive: [1] 1.4% | [2] -12.8% | [3] -0.2% | [4] 5.55% | [5] 17.4% | [6] -14.4%

CCCCC(CC)CCC(C)=O (stereo unspecified)
inactive: [1] 5.8% | [2] -0.8% | [3] 0.35% | [4] 3.3% | [5] 1.75% | [6] -0.9%

Cc1cccc2c1NC(O)c1cccn1C2=O (stereo unspecified)
inactive: [1] 6.45% | [2] 2.75% | [3] 5.55% | [4] -22.4% | [5] -18.6% | [6] -2.4%

COc1ccc(N)nn1
inactive: [1] 1.6% | [2] -6.9% | [3] -9.15% | [4] 7.5% | [5] 4.75% | [6] -10.2%

CS(=O)(=O)C(CCC(=O)c1cccs1)C(=O)c1ccccc1 (stereo unspecified)
inactive: [1] -2.95% | [2] 3.25% | [3] -6.65% | [4] 1.85% | [5] 0.2% | [6] 14.4%

C1CCC(NCSC2=NCCS2)CC1
inactive: [1] 36.5% | [2] -4.7% | [3] 0.05% | [4] -29.8% | [5] 7.95% | [6] 1.9%

Nc1cc(C(=O)O)c(O)c(Cl)c1O
inactive: [1] 31.3% | [2] 7.05% | [3] 12.3% | [4] 21.6% | [5] 4.5% | [6] 29.8%

Cc1ccc(N/N=c2\c3nc4ccccc4nc2n(-c2ccccc2C)c(=S)n3-c2ccc(C)cc2)cc1
inactive: [1] -19.6% | [2] -14.3% | [3] 1.15% | [4] -18.7% | [5] 0.8% | [6] -29.5%

COc1ccccc1CNCCCCCNCCCCCCCCCCNCCCCCNCc1ccccc1OC
inactive: [1] -32.4% | [2] -11.1% | [3] -27.9% | [4] -9.1% | [5] -22% | [6] -36.5%

Cc1cnccc1P(=O)(O)O
inactive: [1] 13.7% | [2] -4.8% | [3] 6.7% | [4] -21.7% | [5] -3.55% | [6] 5.65%

CC1CCCC(=O)CCC1
inactive: [1] 2.9% | [2] -4.6% | [3] -9.05% | [4] 7.15% | [5] 10.8% | [6] 2.55%

Cc1cccc(C)c1NC(=O)Nc1cccc(O)c1
inactive: [1] -1.4% | [2] 34.8% | [3] 13.5% | [4] -4.4% | [5] 37.6% | [6] 26.4%

CC(C)(C)CC(C)(C)c1ccc(OCCOc2ccccc2NS(=O)(=O)c2ccc(N)cc2)cc1
inactive: [1] 47.5% | [2] -0.35% | [3] 33.6% | [4] 1.1% | [5] 10.1% | [6] 23.6%

COc1ccc(Cc2cc3c(cc2OC(C)=O)OCO3)cc1
inactive: [1] -4.2% | [2] -10.3% | [3] -5.75% | [4] 8.9% | [5] 38.2% | [6] 7.25%

CCOC(=O)C(Cc1ccc(O)cc1)NC(=O)C(CSC(c1ccccc1)(c1ccccc1)c1ccccc1)NC(c1ccccc1)(c1ccccc1)c1ccccc1 (stereo unspecified)
inactive: [1] 4.85% | [2] 0.8% | [3] -14.8% | [4] -1.65% | [5] -5.05% | [6] 9.55%

O=c1[nH]nc(Cc2ccc(Cl)cc2)n1/N=C\CC/C=N\n1c(Cc2ccc(Cl)cc2)n[nH]c1=O
inactive: [1] -18.4% | [2] -0.9% | [3] -14.1% | [4] -4.05% | [5] -13.3% | [6] -3%

O=[N+]([O-])c1ccc(NC2C(O)OC(CO)C(O)C2O)c([N+](=O)[O-])c1 (stereo unspecified)
inactive: [1] 5.1% | [2] -3.2% | [3] 5.55% | [4] -7.15% | [5] 5.8% | [6] -0.95%

N=C(N)SCC(O)c1ccccc1 (stereo unspecified)
inactive: [1] 6.35% | [2] -11.4% | [3] -13.6% | [4] -42.4% | [5] -3.1% | [6] -19.5%
